Source: PubChem BioAssay AID651903 (Broad Institute, 2012)
Screen size: about 22,000 compounds; about 1,100 (5%) were called active. The full list was thinned out, with actives kept by preference. A number with no mark means an inactive call. No stated cut-off is given here; in the data, active means activity score above about 55%; inconclusive means no clear call, values can overlap the other calls; inactive means below that.

Test: inhibitors of intracellular Trypanosoma cruzi, primary screen, cell-based, plate reader, single point, set 2 (AID 651903);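 further: parasites and compound incubated about four days before reading; 0% = median of neutral control wells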
Conditions: intracellular Trypanosoma cruzi in host cells, at 5.01 µM, active compounds read high

Row | Compound | activity score (inhibition)
1 | CC(C)NC(=O)Nc1cccc2c1O[C@H](CN(C)S(=O)(=O)c1ccccc1)[C@@H](C)CN([C@@H](C)CO)C2=O | 0.345%
2 | CC(C)NC(=O)Nc1ccc2c(c1)C(=O)N([C@H](C)CO)C[C@H](C)[C@H](CN(C)Cc1ccc(C(=O)O)cc1)OCCCC[C@@H](C)O2 | -25.6%
3 | C[C@H]1CN([C@@H](C)CO)C(=O)Cc2cc(NC(=O)NC3CCCCC3)ccc2O[C@@H]1CN(C)Cc1ccc(Oc2ccccc2)cc1 | 75.3% (active)
4 | C[C@@H]1CN([C@@H](C)CO)C(=O)c2cccc(NC(=O)c3ccc(-c4nccs4)cc3)c2O[C@H]1CN(C)Cc1ccc(Cl)c(Cl)c1 | 85.3% (active)
5 | C[C@H]1CN([C@@H](C)CO)C(=O)c2cccc(NC(=O)C3CCCCC3)c2O[C@H]1CN(C)Cc1ccc(C(F)(F)F)cc1 | 6.51%
6 | CC(C)NC(=O)Nc1cccc2c1O[C@H](CN(C)CC1CCCCC1)[C@H](C)CN([C@H](C)CO)C2=O | -12%
7 | C[C@H](CO)N1C[C@H](C)[C@H](CN(C)C(=O)Nc2ccc3c(c2)OCO3)Oc2ccc(NC(=O)Nc3ccccc3)cc2CC1=O | -2.34%
8 | C[C@@H]1CN([C@H](C)CO)C(=O)c2cccc(NC(=O)Nc3ccc(F)cc3)c2O[C@@H]1CN(C)Cc1ccc(C(F)(F)F)cc1 | -18.6%
9 | C[C@@H]1CN([C@@H](C)CO)C(=O)c2cccc(NC(=O)c3ccc(-c4nccs4)cc3)c2O[C@@H]1CN(C)Cc1ccncc1 | 20.7%
10 | C[C@@H]1CN([C@H](C)CO)C(=O)c2cccc(NC(=O)NC3CCCCC3)c2O[C@H]1CN(C)Cc1ccc(C(F)(F)F)cc1 | 85.3% (active)
11 | C[C@@H]1CN([C@H](C)CO)C(=O)Cc2cc(NC(=O)Nc3ccccc3)ccc2O[C@@H]1CN(C)Cc1ccc(C(F)(F)F)cc1 | 14.2%
12 | C[C@H]1CN([C@@H](C)CO)C(=O)Cc2cc(NC(=O)Nc3cccc4ccccc34)ccc2O[C@H]1CN(C)CC1CC1 | -24.3%
13 | C[C@@H]1CN([C@@H](C)CO)C(=O)c2cccc(NC(=O)CCCCCC(=O)Nc3ccccc3N)c2O[C@H]1CN(C)C(=O)Nc1cccc2ccccc12 | 0.294%
14 | C[C@H]1CN([C@@H](C)CO)C(=O)c2cccc(NS(=O)(=O)c3ccccc3)c2O[C@@H]1CN(C)C(=O)Nc1ccc(C(F)(F)F)cc1 | 34.3%
15 | C[C@@H]1CN([C@H](C)CO)C(=O)Cc2cc(NC(=O)Nc3ccc(F)cc3)ccc2O[C@@H]1CN(C)C(=O)Nc1ccc2c(c1)OCO2 | -18.5%
16 | C[C@H]1CN([C@@H](C)CO)C(=O)Cc2cc(NC(=O)Cc3cn(C)c4ccccc34)ccc2O[C@H]1CN(C)Cc1ccccc1 | 11.1%
17 | Cc1noc(C)c1S(=O)(=O)Nc1ccc2c(c1)C(=O)N([C@H](C)CO)C[C@H](C)[C@H](CN(C)S(=O)(=O)c1cn(C)cn1)OCCCC[C@@H](C)O2 | -39.1%
18 | C[C@H]1CN([C@@H](C)CO)C(=O)c2cccc(NC(=O)c3ccc(-c4nccs4)cc3)c2O[C@H]1CN(C)Cc1ccc(C(=O)O)cc1 | -0.442%

Row | Compound | activity score (inhibition)
19 | C[C@H](CO)N1C[C@H](C)[C@H](CN(C)C(=O)Nc2cccc3ccccc23)Oc2ncc(C#Cc3ccccc3)cc2C1=O | 67.5% (active)
20 | COc1ccc(S(=O)(=O)Nc2ccc3c(c2)CC(=O)N([C@H](C)CO)C[C@@H](C)[C@@H](CN(C)S(=O)(=O)c2ccc(F)cc2)O3)cc1 | 60.4% (active)
21 | C[C@H]1CN([C@@H](C)CO)C(=O)Cc2cc(NC(=O)Cc3ccccc3)ccc2O[C@H]1CN(C)S(=O)(=O)c1ccc(Cl)cc1 | 30.9%
22 | C[C@H](CO)N1C[C@H](C)[C@H](CN(C)S(=O)(=O)c2cccs2)Oc2ccc(NS(=O)(=O)c3ccc(Cl)cc3)cc2CC1=O | -17%
23 | O=C(O)CCCCCCC(=O)NN=C1CCCCCC1 | -26.3%
24 | C[C@@H]1CN([C@@H](C)CO)C(=O)Cc2cc(NC(=O)Nc3ccc4c(c3)OCO4)ccc2O[C@@H]1CN(C)CC1CCCCC1 | 78.2% (active)
25 | C[C@@H]1CN([C@H](C)CO)C(=O)c2cc(NC(=O)CCCCCC(=O)Nc3ccccc3N)ccc2O[C@@H]1CN(C)S(=O)(=O)c1ccc(Cl)cc1 | 15.5%
26 | COc1ccc(CN(C)C[C@@H]2Oc3ccc(NC(=O)Nc4ccc5c(c4)OCO5)cc3CC(=O)N([C@H](C)CO)C[C@H]2C)cc1 | 26.4%
27 | C[C@@H]1CN([C@H](C)CO)C(=O)c2cccc(NC(=O)c3nc4ccccc4s3)c2O[C@H]1CN(C)Cc1ccccc1 | 32.1%
28 | C[C@@H]1CN([C@H](C)CO)C(=O)Cc2cc(NS(=O)(=O)c3ccc(F)cc3)ccc2O[C@@H]1CN(C)S(=O)(=O)c1ccc(F)cc1 | 47.1%
29 | C[C@H]1CN([C@@H](C)CO)C(=O)Cc2cc(NS(C)(=O)=O)ccc2O[C@@H]1CN(C)S(=O)(=O)c1ccc(Cl)cc1 | 2.12%
30 | Cc1noc(C)c1NC(=O)Nc1ccc2c(c1)CC(=O)N([C@H](C)CO)C[C@@H](C)[C@@H](CN(C)Cc1ccc(C(F)(F)F)cc1)O2 | -9.04%
31 | C[C@@H]1CN([C@@H](C)CO)C(=O)c2cc(NC(=O)Nc3ccc4c(c3)OCO4)ccc2O[C@@H]1CN(C)Cc1ccc(Oc2ccccc2)cc1 | 17.5%
32 | COc1ccc(NC(=O)Nc2ccc3c(c2)CC(=O)N([C@@H](C)CO)C[C@@H](C)[C@@H](CN(C)Cc2ccc(C(F)(F)F)cc2)O3)cc1 | 76% (active)
33 | C[C@@H]1CN([C@@H](C)CO)C(=O)c2cccc(NC(=O)c3cnccn3)c2O[C@H]1CN(C)Cc1ccc(C(=O)O)cc1 | 2.36%
34 | COc1ccc(NC(=O)Nc2ccc3c(c2)C(=O)N([C@@H](C)CO)C[C@H](C)[C@@H](CN(C)S(=O)(=O)c2ccc(Cl)cc2)O3)cc1 | 16.5%
35 | C[C@@H]1CN([C@H](C)CO)C(=O)Cc2cc(NC(=O)NC3CCCCC3)ccc2O[C@H]1CN(C)Cc1ccc(Cl)c(Cl)c1 | 7.26%
